Assay results as given in article PMC4552634, “A New Set of Chemical Starting Points with Plasmodium falciparum Transmission-Blocking Potential for Antimalarial Drug Discovery” (PLoS ONE, 2015).
The whole screen tested about 13,000 compounds, of which about 3,200 (25%) showed an effect of 50% or more. This is one part of the list. Square brackets hold non-standard residues; d marks the D form. Peptide text beside a SMILES is read from it. * marks the point of attachment. Butanoyl(4-(4-HOPh)) = O=C(CCCc1ccc(O)cc1)*

tested on: P. falciparum stage V gametocytes; set-up: BacTiter-Glo ATP luminescence viability of purified stage V gametocytes in 384-well plates, per cent inhibition versus DMSO; settings: 48 h, 5 µM; inhibitor

Structure (SMILES) | % Inhibition
CCCCC/C=C/C(=O)NC1CCC(CN2CCC(c3c[nH]c4ccccc34)CC2)CC1 (centres unmarked) [TCMDC-139709] | 109.3%
N#CCc1ccc(Nc2nccc(Nc3ccc(Oc4ccccc4)cc3)n2)cc1 [TCMDC-138577] | 4.825%
N#Cc1cc(C(=O)c2cc(Cl)ccc2O)cn(-c2cc(Cl)cc(Cl)c2)c1=O [TCMDC-125188] | -6.306%
Nc1nc2c(ncn2COC2COP(=O)(O)OC2)c(=O)[nH]1 (stereo not drawn) [TCMDC-138021] | 10.06%
CCc1ccc(-c2nc3cc(NC(=O)c4cc([N+](=O)[O-])cc([N+](=O)[O-])c4)ccc3o2)cc1 [TCMDC-124220] | -7.299%
Cc1nc(Nc2ccc(C)c(Cl)c2)c2c(C)noc2n1 [TCMDC-125162] | 15.95%
CNC(=O)c1ccc2[nH]cc(C3CCN(CC4CCC(NC(=O)/C=C/c5ccccc5Cl)CC4)CC3)c2c1 (centres unmarked) [TCMDC-139978] | -4.902%
COc1ccccc1-c1ccc(CNC(=O)C(CN2CCN(C)CC2)c2ccccc2)cc1 (centres unmarked) [TCMDC-136897] | 12.07%
Cc1ccc(C(=O)Nc2ccc(C)c(OC3CCN(Cc4ccco4)C3)c2)cc1 (centres unmarked) [TCMDC-133986] | 48.65%
CCCCC(=O)Nc1cc(=O)[nH]c2nc(-c3ccc(Cl)cc3)nn12 [TCMDC-125002] | 1.203%
Cc1ccc2nc(C)cc(NC(=O)Nc3ccc(N(C)C)cc3)c2c1 [TCMDC-140108] | -84.19%
COc1cc2nccc(Nc3ccc(OCc4ccc(NC(C)=O)cc4)cc3)c2cc1OC.Cl [TCMDC-138198] | -13.16%
O=C(Nc1ccc(C(F)(F)F)cc1)c1cccc(S(=O)(=O)NC2CCN(CC3CCCCC3)C2)c1 (centres unmarked) [TCMDC-132485] | -55.81%
O=C(Nc1ccc(OC(F)(F)F)cc1)NC1CCN(c2ccnc3ccccc23)CC1 [TCMDC-133585] | -8.485%
O=C(NCC(=O)N1CCC[C@H]1C(=O)O)[C@@H](Cc1ccccc1)NC(=O)[C@@H]1CCCN1C(=O)CCCc1ccc(O)cc1 [TCMDC-141970] ({Butanoyl(4-(4-HOPh))}-P[dF]GP-OH) | -16.67%
CCCCCN1CCC(NS(=O)(=O)c2cccc(C(=O)Nc3ccc(Cl)cc3)c2)CC1 [TCMDC-132806] | 32.08%
CC(C)(C)c1ccc(CN2CCC(CNC(=O)c3cc(-c4ccccc4Cl)cs3)C2)cc1 (centres unmarked) [TCMDC-134445] | 95.91%
Cc1ccc(NC(=O)Cc2noc(CC3CCCN3C(=O)N[C@@H](C)c3ccccc3)n2)cc1 (some centres unmarked) [TCMDC-134994] | 0.878%
COc1ccc(NC(=O)/C=C/c2ccc(Cl)c(Cl)c2)cc1N1CCN(C)CC1 [TCMDC-139042] | -34.01%
Cc1cc(C(=O)Nc2ccc3c(ccn3C3CCCN(Cc4ccc(C(F)(F)F)cc4F)CC3)c2)no1 (stereo not drawn) [TCMDC-135088] | 41.42%
CC(C)c1ccc(NC(=O)N[C@H]2CCN(CCCCCNC(=O)/C=C/c3ccc(Cl)c(Cl)c3)C2)cc1 [TCMDC-139510] | 104.6%
CN1CCC(NCc2cccc(-c3ccc(S(=O)(=O)NCc4ccccc4)c(F)c3)c2)CC1 [TCMDC-132219] | 107.3%
CN1CCC(Oc2ccc(NC(=O)c3ccc4c(=O)n(Cc5ccccc5)cnc4c3)cc2Cl)CC1 [TCMDC-132373] | -13.59%

Structure (SMILES) | % Inhibition
O=c1cc(NC[C@H]2CCC[C@@H]2NCc2cc(Br)cc(Br)c2)[nH]c2ccccc12 [TCMDC-139655] | -0.8474%
Cc1ccc(Cl)cc1N1CCN(CCCNC(=O)C2CCN(c3nc4ccccc4[nH]3)CC2)CC1 [TCMDC-124405] | 57.08%
OC(CNC1CCCCCC1)c1ccc(Cl)c(Cl)c1 (centres unmarked) [TCMDC-141990] | -11.57%
Oc1ccc(Cc2ccccc2)cc1CNC1CCCCC1 [TCMDC-137598] | 6.281%
CN(C)CCN(C)Cc1ccc(-c2ccc(NC(=O)c3ccc(Cl)cc3)cc2)cc1 [TCMDC-132587] | -35.6%
O=C(C=Cc1cn(-c2ccccc2)nc1-c1cccs1)N1CCN(c2ccncc2)CC1 [TCMDC-125063] | 51.82%
c1cncc(Oc2ccc(Nc3ccnc4cc(-c5cccc(CNCCN6CCOCC6)c5)ccc34)cc2)c1 [TCMDC-138492] | 84.98%
CN(C)CCN1CCN(Cc2ccc(-c3cccc(-c4nc5ccccc5[nH]4)c3)cc2)CC1 [TCMDC-133795] | 73.83%
COc1cccc(NC(=O)Nc2ccc(Nc3nc(C)cc(N(C)C)n3)cc2)c1 [TCMDC-124959] | 26.66%
Cc1nc(-c2ccccc2)nc(N2CCN(C(=O)c3ccco3)CC2)c1Cc1ccccc1F [TCMDC-124778] | -3.417%
O=C(NC1CCCCN(Cc2ccccc2O)C1)c1cccc(C(F)(F)F)c1 (centres unmarked) [TCMDC-141743] | 0.3319%
COC(=O)c1cccc(NC(=O)NCCNc2ccnc(Nc3ccc(F)cc3)n2)c1 [TCMDC-133642] | 41.44%
Cc1cccc2[nH]c(-c3cccc(-c4ccc(NC(=O)C(C)CN(C)C)cc4)c3)nc12 (centres unmarked) [TCMDC-137111] | 95.4%
CCn1c(-c2nonc2N)nc2c(-c3cccc(Cl)c3)ncc(OCCCNCCc3cnc[nH]3)c21 [TCMDC-135919] | 106.8%
O=C(NC1CCN(CCN2CCC(c3ccccc3C(F)(F)F)CC2)CC1)c1ccc(-c2ccc(Cl)cc2)cc1 [TCMDC-138809] | -39.81%
Oc1ccccc1N1CCN(c2ccc(-c3nc4ccccc4[nH]3)cn2)CC1 [TCMDC-124820] | -75.14%
CCC1(C)CC(CCNCc2ccccc2O)(c2ccccc2OC)CCO1 (stereo not drawn) [TCMDC-125080] | 19.87%
CC(=O)Nc1cccc(Nc2c3ccccc3nc3ccccc23)c1 [TCMDC-123741] | -71.42%
O=c1cc(NCc2ccccc2NCc2ccc(Cl)c(Cl)c2)[nH]c2ccccc12 [TCMDC-139499] | -0.9265%
CN(C)CCOc1ccc(N2CCN(CCCCNC(=O)c3ccc(/C=C/c4cc(Cl)cc(Cl)c4)cc3)CC2)cc1 [TCMDC-138290] | 45.55%
Cc1[nH]nc2ccc(-c3cc(OC[C@@H](N)Cc4ccccc4)cnc3-c3ccc(OCc4cccc(F)c4)cc3)cc12 [TCMDC-136225] | 97.54%
O=C(NCc1ccc(S(=O)(=O)N2CCC(CN3CCC(c4c[nH]c5ccccc45)CC3)CC2)s1)c1ccccc1 [TCMDC-140170] | 48.92%
CC(=O)Nc1cccc(CNCc2ccc(-c3cnc(N4CCCC(C)(C)C4)nc3)cc2)c1 [TCMDC-133549] | -38.45%

Structure (SMILES) | % Inhibition
N#Cc1ccc(N2C[C@@H](OCc3ccccc3)C[C@H]2C(=O)NCCC(c2ccccc2)c2ccccc2)c2ccccc12 [TCMDC-135421] | 62.52%
O=C(Nc1ccccc1O)c1ccc(S(=O)(=O)c2ccc(Cl)cc2)cc1 [TCMDC-123689] | 47.63%
Oc1ccc(CCNCCCCCCNCCc2ccc(Cl)c3ccccc23)cc1O [TCMDC-131271] | 123.4%
O=C(NC1CC1)c1ccc2cc(C(=O)N3Cc4ccccc4C(c4ccccc4)C3)ccc2c1 (stereo not drawn) [TCMDC-131863] | 5.684%
Cc1ccc(Oc2ncccc2C(=O)Nc2cccc3cccnc23)c(C)c1 [TCMDC-125499] | -13.13%
CCOc1ccc(-c2nonc2NC(=O)c2ccccc2F)cc1OCC [TCMDC-125206] | 57.11%
COc1ccc2nccc([C@@H](O)CN3CCC(NC(=O)C(c4cc5ccccc5s4)N4CC(C)OC(C)C4)CC3)c2c1 (stereo partly drawn) [TCMDC-140995] | 7.748%
c1ccc(Oc2ccc(Nc3ccnc4cc(-c5ccc(CNCCN6CCOCC6)o5)ccc34)cc2)nc1 [TCMDC-138423] | -53.28%
O[C@H]1[C@H](OCc2ccc(-c3ccccc3)cc2)CC[C@@H]1N1CCCCC1 [TCMDC-132078] | -8.021%
CN1CCCc2ccc(NC(=O)c3ccc(-c4cc(C(F)(F)F)nn4C)s3)cc2C1 [TCMDC-133945] | -15.63%
CNC(=O)Cc1ccc(C(=O)Nc2cccc(-c3cccc(-c4nc5c(C)cccc5[nH]4)c3)c2)cc1 [TCMDC-137075] | -29.46%
COc1ccc2nccc([C@@H](O)CN3CCC(NCc4ccc5nnsc5c4)CC3)c2c1 [TCMDC-140923] | 19.95%
Cc1cc(NN=Cc2ccccn2)c2cc(C(F)(F)F)ccc2n1 [TCMDC-142022] | 35.2%
Cn1c(=O)n(C)c2cc(CNCCNc3ccnc4cc(Cl)ccc34)ccc21 [TCMDC-125236] | 26.13%
COc1ccc(-c2ccc(NC(=O)c3ccc(C#N)cc3)cc2)cc1CN1CCNCC1 [TCMDC-132516] | 43.65%
COc1ccc(Cc2cnc3nc(N)nc(N)c3c2C)cc1OC [TCMDC-138057] | 6.807%
O=C(NC1CCN(Cc2ccccc2)CC1)c1ccc(-c2nc3cc(Cl)c(F)cc3[nH]2)cc1 [TCMDC-140093] | -50.28%
O=C(/C=C/c1ccc(Cl)c(Cl)c1)NCCCCCN1CCC(NC(=S)Nc2ccc(Cl)cc2)CC1 [TCMDC-135898] | 6.847%
Fc1ccc(-c2nc(NCc3cccc(C(F)(F)F)c3)nn2-c2cccc(C(F)(F)F)c2)cc1C(F)(F)F [TCMDC-133542] | -57.69%
CCc1cc(-c2onc(C)c2-c2cc3ccccc3o2)c(O)cc1OC [TCMDC-125148] | 5.13%
COc1cc(NC(=O)CCCCCCCCN2CCN(C)CC2)c2ncccc2c1 [TCMDC-138212] | 0.271%
CC1CN(c2cnn(Cc3cccc(NC(=O)Nc4ccc(F)cc4[N+](=O)[O-])c3)c(=O)c2Cl)CC(C)N1 (stereo not drawn) [TCMDC-141934] | 17.4%
